High-throughput results deposited in PubChem by National Center for Advancing Translational Sciences (NCATS).
Rows were chosen to be rich in hits. Some 11% of all compounds tested hit in one or more screens of this group.
Pf growth 48h = inhibits P. falciparum growth in the first generation, 48 h. P. falciparum luciferase growth in erythrocytes, 48 h. Potency, µM (highest dose often 28.7 µM), usual class: inhibitors. hit rate 5.9% among 310,000. AID 504832
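A one-generation exposure of luciferase-tagged malaria parasites in RPMI 1640/Albumax erythrocyte culture, 37 C and 5% CO2. Inhibition is inferred from decreased luminescence after adding detection reagent.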
Pf growth 96h = inhibits malaria parasite growth, 96 h; P. falciparum luciferase reporter growth, 96 h; Potency, µM (titrated, usually from 28.7 µM), hits mostly inhibitors; hit rate 6.9% among 320,000; AID 504834
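P. falciparum expressing integrated firefly luciferase, in erythrocytes at 2% hematocrit, 0.05% parasitemia, incubated with compounds 96 h at 37 C, 5% CO2. Growth inhibition read as loss of luminescence; two-generation exposure targets delayed-death apicoplast inhibitors.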
AMA1-RON2 inh = AMA1-RON2 (P. falciparum) interaction inhibition | Potency, µM (doses to about 58.2 µM), hits mostly inhibitors | hit rate 0.2% among 360,000 | AlphaScreen AMA1-biotinylated RON2 peptide binding; note: nearly all actives have a fitted effect of over 45% in size
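AMA1 (3D7) with his tag at 25 nM final met compounds first, then biotinylated RON2 peptide at 25 nM; detection used donor plus acceptor beads, 10 µg/mL apiece, read by AlphaScreen after 30 min at room temperature.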
HCV inh = inhibitors of hepatitis C virus infection; hit rate 3.4% among 340,000; Huh7.5.1 HCVcc-Cre infection, luciferase reporter, 44 h; AID 651820; Potency, µM (series often up to 41.8 µM), hits mostly inhibitors
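Luciferase read-out (15 sec integration) after a 15 min room-temperature substrate step quantifies HCVcc-Cre infection. Cells, 1,000 per well, had compound added 4 h post-plating, then virus at ~0.5 moi, and were cultured 44 h.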
Each line names hits and unclear results; the compound was inactive in the other large screens. Calls come from the whole dose curve; as a rule, active = well fitted curve in the direction sought with a large enough effect; inconclusive = small, poorly fitted or top-dose-only effect, or another doubt; inactive = no such curve, though single readings can be large; an effect the other way counts as inactive or inconclusive.

C=CCCN(C(CC(C)C)C(=O)OC)S(=O)(=O)c1ccccc1Br (stereo not given)	Pf growth 48h inconclusive, Pf growth 96h 11.7µM
COc1ccc(/C=C/C(=O)c2ccccc2)cc1COc1ccccc1F	Pf growth 48h inconclusive, Pf growth 96h inconclusive, HCV inh inconclusive
COc1ccc(N)cc1-n1c(C)ccc1C	Pf growth 48h inconclusive, HCV inh 0.71µM
Cc1cccn2c(NCc3ccc4c(c3)OCO4)c(-c3ccc(O)cc3)nc12	Pf growth 48h 4.1µM
CC1=CC(C)(C)Nc2ccc(OC(=O)C(Cc3ccccc3)N3C(=O)c4ccccc4C3=O)cc21 (stereo not given)	Pf growth 48h inconclusive, AMA1-RON2 inh inconclusive
O=C(NCCCCNC(=O)c1ccc(Br)cc1)c1ccc(Br)cc1	none
CCn1nc(NC(=O)c2cccnc2)c2cc3cccc(C)c3nc21	HCV inh inconclusive
CCN(c1ccccc1)S(=O)(=O)c1ccc(Cl)c(NC(=O)CNCc2ccccc2OC)c1	HCV inh 11µM (no result: Pf growth 48h, Pf growth 96h)
COc1ccc(C(C(=O)NCCC(C)C)N(CCN2CCOCC2)C(=O)Cn2nnc3ccccc32)c(OC)c1 (stereo not given)	Pf growth 48h inconclusive, Pf growth 96h 5.2µM
O=C(N/N=C/c1ccc(Cl)cc1)c1sccc1OCc1ccc(F)cc1	Pf growth 48h inconclusive, Pf growth 96h 9.3µM, AMA1-RON2 inh 40µM, HCV inh inconclusive
CCOc1ccc(OCC)c(S(=O)(=O)NCCOC23CC4CC(CC(C4)C2)C3)c1	Pf growth 48h inconclusive, HCV inh 10µM
COc1ccc(CNC(=O)CSc2ccc(Br)cc2)cc1OC	Pf growth 96h inconclusive
Cn1c(=O)n(C)c2cc(/C=N/N=C3/NC(=O)C(CC(=O)O)S3)ccc21 (stereo not given)	none
CCc1nnc(NC(=O)CSc2ccc(-c3ccccc3OC)nn2)s1	none
CCOc1ccc(C(CC(=O)O)NC(=O)Cc2ccc(Cl)cc2)cc1 (stereo not given)	Pf growth 96h 3.29µM
Cc1ccccc1-c1cnc(C(O)c2ccc(F)c(F)c2)[nH]1 (stereo not given)	none (no result: Pf growth 48h, Pf growth 96h, HCV inh)
Nc1c(C(=O)NC2CCCC2)c2nc3ccccc3nc2n1CC1CCCO1 (stereo not given)	Pf growth 48h 10µM
Nc1c(C(=O)NC2CCCC2)c2nc3ccccc3nc2n1N	none
COc1ccccc1Nc1nc(N)nc(CN2CCC(Cc3ccccc3)CC2)n1	Pf growth 48h inconclusive
Cc1oc(-c2ccc(Cl)cc2)nc1CS(=O)CC(=O)NC1CCCCCC1 (stereo not given)	Pf growth 96h 9.28µM, HCV inh inconclusive
Cc1c(O)ccc(C(=O)CN2CCN(Cc3ccc4c(c3)OCO4)CC2)c1O	Pf growth 96h 11.7µM
OC(CN(c1ccccc1)c1ccccc1)Cn1cnc2ccccc21 (stereo not given)	Pf growth 48h 12µM, HCV inh inconclusive
N#C/C(=C(/O)c1ccc(Cl)c([N+](=O)[O-])c1)c1nc2ccccc2[nH]1	none
COC(=O)c1cn(-c2ccc(Cl)cc2)c(=O)c2ccccc12	Pf growth 48h 2.94µM, HCV inh inconclusive (no result: Pf growth 96h)
COCC1CCN(Cc2cn(Cc3ccccc3)nc2-c2cc3ccccc3o2)CC1	Pf growth 48h inconclusive
COc1cccc(-c2csc(N3CCN(C(=S)NCC(C)C)CC3)n2)c1	Pf growth 48h 13.1µM, Pf growth 96h 14.7µM, HCV inh inconclusive
CCOC(=O)c1c(NC(=O)CSc2nnc(C)c(=O)[nH]2)sc2c1CCCC2	none (no result: Pf growth 96h)
Cc1ccc(N(Cc2cc(=O)[nH]c3ccccc23)C(=O)CCl)c(C)c1	Pf growth 48h 9.28µM, Pf growth 96h 6.57µM, HCV inh inconclusive
COc1ccc(C(=O)C2CCN(CC(=O)Nc3ccc(C)cc3)CC2)cc1	HCV inh inconclusive
Cc1ccc(OC(=O)CCN2C(=O)c3ccccc3C2=O)cc1C	none
Cc1ccccc1C(=O)NC(NC(=S)Nc1ccc(S(N)(=O)=O)cc1)C(Cl)(Cl)Cl (stereo not given)	Pf growth 48h inconclusive, Pf growth 96h inconclusive
CCN(CC)CCN(C(=O)/C=C/c1cccs1)c1nc2ccc(Cl)cc2s1	Pf growth 48h inconclusive, Pf growth 96h inconclusive, HCV inh inconclusive
CN(c1ccccc1)S(=O)(=O)c1ccc(NC(=O)c2ccco2)cc1	none
COc1ccccc1Cc1noc(-c2cc(Cl)ccc2OC)n1	Pf growth 48h inconclusive, HCV inh 7.1µM (no result: Pf growth 96h)
C/C(=N\NC(=O)c1ccco1)c1cc2ccccc2o1	none
COc1cccc(N2CCc3c(C)nc4ccc(Cl)cc4c32)c1	Pf growth 48h 13µM, Pf growth 96h 12µM, HCV inh inconclusive
Cc1ccc(Cl)cc1NC(=S)N1CCCCCC1	none
O=C(COC(=O)c1cc(-c2cccs2)nn1-c1ccccc1)Nc1ccc(F)c([N+](=O)[O-])c1	none
CN1CCN(CCCNC(=O)c2cn(C)c3ccc(S(=O)(=O)N(C)C)cc3c2=O)CC1	Pf growth 96h inconclusive (no result: Pf growth 48h)
COCCNc1ncnc2c1cnn2-c1ccc(Cl)cc1	none (no result: Pf growth 48h, Pf growth 96h)
Cc1ccc(-c2csc(NC(=O)c3ccc([N+](=O)[O-])o3)n2)cc1	Pf growth 48h 13.1µM, Pf growth 96h 2.62µM, HCV inh 14.1µM
CSc1cccc(NC(=O)c2ccc(CN3CCc4ccccc4C3)cc2)c1	Pf growth 48h 4.15µM, HCV inh 8.91µM
Cc1ccc(-c2cc(C(=O)N/N=C/c3c(C)nn(-c4ccccc4)c3C)[nH]n2)cc1	Pf growth 48h 11.7µM, Pf growth 96h 6.57µM, HCV inh inconclusive (no result: AMA1-RON2 inh)
Cc1ccc(NC(=O)C2CC(=O)Nc3ncnn32)c(C)c1 (stereo not given)	none
Oc1ccc(-c2nc3cnccn3c2Nc2ccc3c(c2)OCCO3)cc1	none (no result: Pf growth 48h)
COc1cc(OC)c2ccc(=O)oc2c1C(CC(=O)N1CCCC(C)C1)c1ccc2c(c1)OCO2 (stereo not given)	Pf growth 48h inconclusive, Pf growth 96h inconclusive
CCn1nc(NC(=O)c2ccco2)c2cc3ccccc3nc21	Pf growth 96h 9.28µM, HCV inh inconclusive (no result: Pf growth 48h)
Cc1cc(N/N=C/c2c(O)ccc3ccccc23)nc(-c2ccccc2O)n1	Pf growth 48h 6.6µM, Pf growth 96h inconclusive, HCV inh inconclusive
CSc1ccc(CN2CCN(C(=O)CC(C)C)CC2)cc1	HCV inh 11.2µM
C=CCn1c(O)c(N=NC(=O)OC(C)(C)C)c2ccccc21	none
S=C(NCC1CCCO1)Nc1cccc2ccccc12 (stereo not given)	Pf growth 96h 1.04µM
CCN(CC)S(=O)(=O)c1ccc(OC)c(NC(=O)c2ccc(-n3cncn3)c([N+](=O)[O-])c2)c1	Pf growth 48h inconclusive
O=C(Nc1nc(-c2ccc(Cl)cc2Cl)cs1)c1ccc(OCC2CCCO2)cc1 (stereo not given)	Pf growth 96h inconclusive, HCV inh 8.9µM
O=C(COc1ccc(Br)cc1CO)Nc1ccccc1F	HCV inh 25µM
